In all, about 190,000 compounds went through this assay and about 1,900 (1%) were called active.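 The calls were made as follows: active = percentage of spot-positive cells more than 3 SD above its plate mean, without a fluorescence outlier flag or 80% toxicity; inconclusive = no clear call, values can overlap the other calls; inactive = the rest.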 Shown is part of a subset that was picked to be rich in actives.
Assay: GFP-LC3 puncta formation changes – imaging, high-content, MEF GFP-LC3, primary screen (AID 463193);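 as to % cells with GFP-LC3 spots: spot-positive cell cutoff set from DMSO-treated cells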;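 as to toxicity: cell loss after 18 h compound exposure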
Details: autophagy, at 10 µM; % cells with GFP-LC3 spots: stronger effect = higher value; toxicity: measured here: cell loss, nuclei count

| SMILES | % cells with GFP-LC3 spots | toxicity |
| --- | --- | --- |
| Cc1cccc(Cn2cnc3c(N)c(C)c(C)cc32)c1 | 1.71% (inactive) | 1.99% |
| CC(Oc1ccccc1F)C(=O)NN (centres undefined) | 38% (active) | 3.88% |
| C=CCNC(=O)CCCC(=O)NCC=C | 17.9% (active) | 1.29% |
| O=C(O)CCC(=O)Nc1nc2ccc([N+](=O)[O-])cc2s1 | 6.76% (inactive) | 11.6% |
| CCc1nnc(NS(=O)(=O)c2ccc(NC(=S)NC(=O)/C=C/c3cccs3)cc2)s1 | 5.75% (active) | 7.01% |
| O=C(Nc1ccc(Br)cn1)c1ccc([N+](=O)[O-])cc1Cl | 25.9% (inactive) | 12.1% |
| CCN1CCN(C(c2cccnc2)c2cc(Cl)c3cccnc3c2O)CC1 (centres undefined) | 0.145% (inactive) | 15.1% |
| COc1ccc(Nc2cc(C)nc(-n3nc(C)cc3C)n2)cc1 | 1.92% (inactive) | 48.3% |
| CC(=O)N/N=C(\C)c1ccc(Br)cc1Br | 20.7% (inactive) | 2.43% |
| COc1ccc(C2c3c(C)nn(-c4ccccc4)c3NC(=O)N2c2ccccc2)cc1 (centres undefined) | 11% (inactive) | 17.6% |
| C=CCNc1nc(Nc2ccc(Cl)cc2)nc(OC)n1 | 0.706% (inactive) | 0.881% |
| COC(=O)c1ccc(C(=O)OC)c(NC(=S)N2CCN(c3cc(Cl)ccc3C)CC2)c1 | 12.5% (inactive) | 21.9% |
| Cc1ccc2nc(SCc3nnc(-c4ccccc4[N+](=O)[O-])o3)c(C#N)cc2c1 | 85.6% (active) | 21.6% |
| CCOc1ccccc1C(=O)NCc1ccco1 | 3.98% (inactive) | -2.98% |
| O=C(COc1ccc(Cl)cc1)N1CCN(c2cccc(C(F)(F)F)c2)CC1 | 9.65% (inactive) | -3.29% |
| O=C(CN1C(=O)NC2(CCCC2)C1=O)NCC1CCCO1 (centres undefined) | 11.1% (inactive) | 7.52% |
| N#C/C(=C\c1ccccc1C(F)(F)F)C(=O)Nc1ccccc1F | 17.6% (inactive) | -10.6% |
| C=CCN1C(=O)C(Cc2ccc(OCC)cc2)SC1=Nc1ccc(C(=O)O)cc1 (centres undefined) | 9.61% (inactive) | -5.34% |
| CN(C)c1ccc(-n2cccc2/C=C2/SC(=Nc3ccc(F)cc3)NC2=O)cc1 | 93.2% (active) | -20.2% |
| O=C(N/N=C/c1ccc(Br)o1)c1cncc(Br)c1 | 33.5% (inactive) | -0.407% |
| NC(=O)c1ccc(CN2CCC(Cc3ccccc3)CC2)cc1 | 4.13% (inactive) | 31.8% |

| SMILES | % cells with GFP-LC3 spots | toxicity |
| --- | --- | --- |
| O=C(Nc1ccc2oc(-c3ccc4ccccc4c3)nc2c1)c1cccs1 | 3.28% (active) | -13.1% |
| CCc1cc(Br)ccc1NC(=O)C1CCCO1 (centres undefined) | 2.25% (inactive) | -4.23% |
| CCc1nc(Nc2ccc3nccnc3c2)c2oc3ccccc3c2n1 | 19% (active) | -4.67% |
| Nc1nonc1-c1nc2ccccc2n1CCC(=O)O | 6.83% (inactive) | 0.889% |
| Fc1ccc2nc(-c3ccccc3)nc(SCc3nnc(-c4ccccc4)o3)c2c1 | 4.88% (inactive) | 16.1% |
| COC(=O)COc1ccc(C2NC(=O)NC(C)=C2C(=O)NCc2ccccc2)cc1OC (centres undefined) | 0.797% (inactive) | 20.4% |
| Cc1c(/C=N/N2C(=O)C3C4C=CC(C4)C3C2=O)c2ccccc2n1C (centres undefined) | 7.41% (inactive) | -40.2% |
| CCCOc1ccc(NC(=O)C2CCCNC2=O)cc1 (centres undefined) | 12.2% (inactive) | -1.43% |
| O=C(NCc1ccncc1)C(=O)NCc1ccco1 | 0.301% (inactive) | -9.14% |
| Cc1c(/C=N\NC(=O)c2cc3ccccc3o2)c2ccccc2n1C | 7.46% (active) | 40.9% |
| COc1ccccc1Nc1ncnc2c1oc1ccccc12 | 5.61% (inactive) | 1.55% |
| CCOC(=O)N1CCN(C(=O)CSc2nc(C)nc3c2c(=O)n(C)c(=O)n3C)CC1 | 12.3% (inactive) | 3.6% |
| Cc1ccccc1Cn1nc(C)c(NC(=O)C(F)(F)F)c1C | 25.2% (inactive) | -15.5% |
| N=c1c2c(-c3ccccc3)c(-c3ccccc3)oc2ncn1Cc1ccco1 | 5.09% (inactive) | -0.176% |
| Cc1cc([N+](=O)[O-])nn1Cc1ccc(F)cc1 | 11.8% (inactive) | 3.65% |
| COc1ccc(NC(=O)C(Br)C(C)C)cc1 (centres undefined) | 14.9% (inactive) | 8.32% |
| O=C(NCc1ccco1)c1nn2cccnc2c1Cl | 2.07% (inactive) | -10.5% |
| O=C(Nc1ccccc1C(=O)N1CCCCCC1)c1ccccc1Cl | 43.8% (active) | -8.81% |
| CCOCCCNC(=O)C(NC(=O)c1ccccc1O)c1ccccc1 (centres undefined) | 5.35% (inactive) | -34% |
| Cc1ccc(-n2c(O)c(C=Nc3ccc(S(=O)(=O)Nc4ncccn4)cc3)c3ccccc3c2=O)cc1C | 3.56% (inactive) | -8.78% |
| CC(Sc1nc2ccccc2c(=O)n1Cc1ccco1)C(=O)c1ccccc1 (centres undefined) | 11.8% (inactive) | -5.88% |

| SMILES | % cells with GFP-LC3 spots | toxicity |
| --- | --- | --- |
| CC(C)(C)NC(=O)CN(C(=O)c1csnn1)c1ccccc1-c1ccccc1 | 8.79% (active) | 5.01% |
| O=[N+]([O-])c1ccc(Sc2n[nH]c(-c3ccco3)n2)nc1 | 0% (inactive) | 4.9% |
| CCc1ccc2c(c1)C1(NN=C(c3ccccc3)S1)C(=O)N2 (centres undefined) | 24.9% (active) | 40.3% |
| CN(C)c1ccc(-n2cccc2/C=N/n2cnnc2)cc1 | 4.65% (inactive) | -2.02% |
| COc1ccc(-n2ncc3c(N4CCCc5ccccc54)ncnc32)cc1 | 7.91% (inactive) | 7.86% |
| CCOc1ccccc1N1CCN(C(=O)COc2ccc3c(C)cc(=O)oc3c2)CC1 | 3.98% (inactive) | 7.33% |
| CCCOC(=O)c1[nH]c2c(c1C)C(=O)CC(c1cc(OC)c(OC)c(OC)c1)C2 (centres undefined) | 12.1% (inactive) | 15.9% |
| CCc1nnc(NS(=O)(=O)c2ccc(NC(=S)NC(=O)c3cccs3)cc2)s1 | 5.87% (inactive) | -9.89% |
| O=C(c1cccc(C(=O)N2CCc3ccccc32)n1)N1CCc2ccccc21 | 7.33% (inactive) | 25.5% |
| COc1cc(/C=C/C2=CC(C)(C)NC(=S)N2)cc(OC)c1OC | 1.56% (inactive) | 6.84% |
| Clc1ccc(CN2CCN(/N=C/c3cccnc3)CC2)cc1 | 0.128% (inactive) | -10.7% |
| O=C(CSc1cccc2cccnc12)N/N=C/c1cccnc1 | 16.6% (inactive) | 24.2% |
| Cc1ccc(N=Cc2c(O)n(-c3nccs3)c(=O)c3ccccc23)c(C)c1 | 60% (active) | -7.63% |
| COc1cccc2sc(Nc3nc(C)c(C(C)=O)s3)nc12 | 21.8% (active) | 46.9% |
| CN1CCN(NC(=O)c2ccc(S(=O)(=O)N3CCCCCC3)cc2)CC1 | 1.83% (inactive) | 28% |
| Nc1nc(NC(=O)/C=C/c2ccccc2)nn1-c1ccccc1 | 7.01% (inactive) | 2.03% |
| Cc1cc(C)c2c(n1)nn1c(-n3ccnc3)cc(C)nc21 | 2.18% (inactive) | 8.53% |
| Cc1ncoc1C(=O)NCCC(c1ccccc1)c1ccccc1 | 18% (inactive) | 11.5% |
| CSc1ccc(/C=N\NC(=O)CC(=O)NC(C)C)cc1 | 3.73% (inactive) | 6.35% |
| O=C(NCCc1c[nH]c2ccccc12)C(=O)NCC1CCCO1 (centres undefined) | 2.06% (inactive) | 4.43% |
| COc1ccc(-c2csc(Nc3ccc(O)cc3)n2)cc1 | 16.2% (active) | 17.3% |

| SMILES | % cells with GFP-LC3 spots | toxicity |
| --- | --- | --- |
| O=C(CCN1C(=O)C2C3C=CC(C3)C2C1=O)Oc1ccc2ccccc2c1 (centres undefined) | 11.3% (inactive) | 19.4% |
| O=C(NCCOc1ccccc1F)Nc1ccc(Br)cc1 | 8.91% (inactive) | 10.2% |
| COC(=O)c1ccc(C(=O)Nc2cc(Cl)ccc2Cl)cc1NC(=O)c1ccccc1C | 29.3% (active) | -19.2% |
| COc1ccc(-c2[nH]ncc2CN(C)Cc2cccnc2)c(F)c1 | 3.28% (inactive) | 15.9% |
| COc1ccc(N2CCN(c3ccc([N+](=O)[O-])cc3Cl)CC2)cc1 | 3.9% (inactive) | 14.4% |
| CCC1CCc2c(sc(NC(C)=O)c2C#N)C1 (centres undefined) | 6.62% (inactive) | -8.42% |
| COc1ccc(CCNC(=O)CCn2c(=O)oc3ccccc32)cc1OC | 4.11% (inactive) | -1.63% |
| CCOC(=O)Cc1ncccc1C(=O)Nc1ccc(OC)cc1 | 2.71% (inactive) | -9.63% |
| CC(=O)c1ccc(N=C2SCCCN2C(=O)C2CCCCC2)cc1 | 1.47% (inactive) | -1.61% |
| Cc1ccc(NC(=O)OCCNC(=O)c2ccncc2)cc1 | 5.3% (inactive) | 0.481% |
| COc1ccc(CC(=O)N2N=C(C)CC2(O)C(F)(F)F)cc1 (centres undefined) | 1.78% (inactive) | 0.121% |
| CCN1CCN(C(=O)c2ccc(CN(c3ccc(C)c(C)c3)S(C)(=O)=O)cc2)CC1 | 5.04% (inactive) | -26.7% |
| CCOC(=O)N1CCN(C(=O)c2ccccc2N(Cc2ccccc2)S(=O)(=O)c2ccc(OC)cc2)CC1 | 19.1% (inactive) | 5.8% |
| Nc1nonc1-c1nc2ccccc2n1Cc1ccc(F)cc1 | 17.1% (inactive) | 0.606% |
| Cc1ccc(S(=O)(=O)N2CCCC2C(=O)OCc2nc3sc(C)c(C)c3c(=O)[nH]2)cc1 (centres undefined) | 7.41% (inactive) | 2.2% |
| C=CCC(C(=O)c1ccccc1)[N+](C)(C)CC=C (centres undefined) | 2.53% (inactive) | -14.3% |
| CN=c1scc(-c2cc(OC)ccc2OC)n1/N=C/c1c(C)[nH]c2ccccc12 | 8.49% (inactive) | 3.61% |
| O=C1CCC(=O)N1c1ccc(NCCc2ccccc2F)c([N+](=O)[O-])c1 | 1.23% (inactive) | 31.5% |
| COc1cccc(CNC(=O)CCC2CCCN(C(=O)c3cc(C)[nH]n3)C2)c1 (centres undefined) | 0.272% (inactive) | -19.2% |

From PubChem BioAssay AID463193 (University of Pittsburgh Molecular Library Screening Center, 2010)
